Measured values as given in PubChem BioAssay AID493208 (National Center for Advancing Translational Sciences (NCATS), 2011).
Among all 44,000 compounds or so, about 340 (0.77%) were called active. A call without a number means that no potency is given here. Another 5% or so got no clear call; they are omitted. Calls come from the whole dose curve; as a rule, active = well fitted inhibition curve with a large enough effect; inconclusive = small, poorly fitted or top-dose-only effect; inactive = flat fitted curve, though single readings scatter. Many of the other results were omitted from the sample, so actives are more common in it than they were.

Experiment: Acumen qHTS Assay for Inhibitors of the mTORC1 Signaling Pathway in MEF (Tsc2-/-, p53-/-) Cells: Sytravon; note: nearly all actives have a fitted effect of over 50% in size
Conditions: phospho-rpS6 immunofluorescence/PI, 24 h; series mostly up to 38.3 µM
Description: NIH Molecular Libraries Probe Production Centers Network [MLPCN] NIH Chemical Genomics Center [NCGC] MLPCN Grant: NS059428-01 Assay Submitter (PI): Blenis, John; Hoffman, Greg; Harvard University NCGC Assay Overview: The mammalian target of rapamycin (mTOR) is an intracellular serine/threonine kinase Aberrant regulation of mTOR signaling plays a causative role in a number of human diseases, including cancer, benign tumors such as lymphangioleiomyomatosis (LAM) and Tuberous Sclerosis Complex (TSC), and metabolic diseases such as diabetes and obesity. This project aims to identify inhibitors of ribosomal protein S6 (rpS6) phosphorylation. The phosphorylation of rpS6 is a key event downstream of mTOR activation. The assay uses a phospho-specific antibody of phospho-rpS6 to detect inhibitors of mTOR activation. Mutations in the Tsc1 and Tsc2 genes are the underlying genetic lesions responsible for TSC, causing constitutive activation of the mTORC1 pathway and leading to profound effects on cell metabolism. Aberrant metabolism in cancer has recently received significant attention as a target to develop therapeutic agents in the treatment of cancer.1 As Tsc2-/- cells have lost the ability to respond to energy and growth factor deprivation, these cells are unable to properly down regulate cellular biosynthetic processes in response to metabolic stress, and are thus extremely sensitive to glucose deprivation-induced death.2 A central goal of this project is to explore the unique cell survival and metabolic properties of cells with Tsc1 or Tsc2 by screening for compounds that selectively target the Tsc2-/- MEFs by screening both Tsc2-/- and WT MEF cell lines. We hope to better understand these aspects of TSC physiology in order to exploit them for therapeutic benefit.
NCGC Acumen Assay Protocol Summary: For quantitative high throughput analysis of mTORC1 signaling, we developed a cell-based assay for immuno-fluorescence based detection of rpS6 phosphorylation on the Acumen Explorer that will be used a platform for the primary small molecule screen. Mouse embryonic fibroblasts (MEFs) are cultured in 1536-well plates using DMEM + 10% FBS. Twenty-four hrs after plating, test compounds (solubilized in DMSO) are delivered and incubated with the cells for 24 hrs at 37 degree Celsius. Following the incubation, media with compound is aspirated and the cells are fixed in 4% paraformaldehyde (PFA) containing PBS + 0.2% TX-100. Next, PFA is aspirated, cells are washed two times with PBS plus 0.2% TX-100 and the cells are blocked for 1 hr at room temperature (blocking buffer: LiCOR Blocking Buffer plus 0.2% TX-100). […] Cells are washed two times with PBS plus 0.2% TX-100, and stained with 10 uM propidium iodide (PI) for 20-25 minutes for cell number measurement (1:500 dilution of Hoescht staining is also added for IN Cell imaging). The plates are scanned on the Acumen Explorer laser scanning instrument (TTP Labtech) using the 488nm laser for simultaneous excitation of the Alexa-488 and PI. […] The normalized phospho-S6 staining is calculated as the ratio of the integrated Alexa 488 intensity divided by the integrated PI intensity for the single concentration rapamycin control (7.5 nM) and DMSO columns. […] Inhibition of the pathway is defined based on the normalized phospho-S6 intensity in rapamycin treated cells. Active cells are defined as those with a normalized phospho-S6 staining above this threshold, and each treatment is reported as the % positive cells in the well, where thresholds are defined by selecting wells with the highest and lowest signal and differentiating between the % non-active and % active populations. In addition to the pathway specific phospho-S6 endpoint, the number of PI stained cells from the Acumen is recorded as a measure of cell viability. The primary screen was performed with a MEF cell line in a defined genetic background, Tsc2-/-, p53-/- cell line stably transfected with an empty vector control (Tsc2-/- MEF).
Potency is the fitted concentration of half-maximal effect.

SMILES	Potency
Cc1ccc(S(=O)(=O)N(CC(=O)Nc2ccc(Cl)cc2Cl)c2ccccc2C)cc1	inactive
COc1cccc(NC(=O)CN2C(=O)c3ccccc3Sc3ncccc32)c1	inactive
CCN(CC)c1cc(NC2CCCCC2)c2c3c(onc13)-c1ccccc1C2=O	inactive
COc1ccc(-c2nn(CC(=O)Nc3ccccc3F)c3c2cnc2ccc(F)cc23)cc1	inactive
COc1ccc(-c2nnc(SCC(=O)Nc3ccc(C(C)C)cc3)nc2-c2ccc(OC)c(OC)c2)cc1OC	inactive
COc1cc(NC(=O)Cn2nc(-c3ccc(C)c(C)c3)ccc2=O)cc(OC)c1	inactive
Cc1ccc(Cn2c(CNC(=O)Cc3cccc(C)c3)nc3cccnc32)cc1	inactive
Cc1ccc(Cn2c(=O)n(CCCC(=O)NCc3ccccc3Cl)c(=O)c3ccccc32)cc1	inactive
Cc1cccc(C)c1Nc1c(-c2ccccc2O)nc2ncccn12	inactive
O=C(NCCCO)C(=O)Nc1c2c(nn1-c1ccccc1)CSC2	inactive
COc1ccc(-c2noc(CSc3nc4ccc(C)cc4[nH]3)n2)cc1	inactive
COc1cccc(CNC(=O)C2CCN(S(=O)(=O)c3ccc4c(ccn4C)c3)CC2)c1	inactive
CCOc1ccc(Nc2c(S(=O)(=O)c3ccccc3)cnc3ccccc23)cc1	inactive
Cc1c(NC(=O)c2cc(-c3ccc(Br)cc3)on2)c(=O)n(-c2ccccc2)n1C	inactive
COc1cccc(C(=O)Nc2nnc(S(=O)(=O)N3CCOCC3)s2)c1	inactive
COc1ccc(NC(=O)C2CCCN(S(=O)(=O)c3c(C)[nH]c(=O)[nH]c3=O)C2)c(OC)c1 (stereo not given)	inactive
O=C1CSC2(C(=O)N(Cc3ccccc3)c3ccccc32)N1c1cccc(F)c1 (stereo not given)	inactive
CC1=C(c2ccc(F)cc2)S(=O)(=O)N=C1N1CCC(C(=O)NCCc2ccccc2C)CC1	inactive
O=C(c1cnn(-c2ccc(F)cc2)c1-n1cccc1)N1CCN(c2ccc(F)cc2)CC1	inactive
CCc1ccc(CNCc2c(C(=O)O)n(Cc3ccc(F)cc3Cl)c3cc(OC)ccc23)cc1	inactive
Cc1cccc(N2CCN(C(=O)c3ccc4c(c3)CCN4S(=O)(=O)c3ccccc3)CC2)c1C	inactive
Cc1ccc(NC(=O)c2nc(S(=O)(=O)Cc3cccc(C)c3)ncc2Cl)cc1	5.85 µM (active)
CCOc1ccc(C(=O)/C=C/c2cn(CC(O)CN3CCCCCC3)c3ccccc23)cc1 (stereo not given)	14.7 µM (active)
N#Cc1ccccc1Cn1cnc2nc3c(cc2c1=O)CCCC3	inactive

SMILES	Potency
CCCCN(C)S(=O)(=O)c1ccc(C(=O)Nc2sc3c(c2C(N)=O)CC(C)(C)NC3(C)C)cc1	inactive
CCOc1ccc(C2CC(=O)c3c([nH]c(C(=O)OCc4ccccc4)c3C)C2)cc1 (stereo not given)	4.14 µM (active)
O=C(Nc1ccc2c(c1)OCO2)c1cc(-c2cccc(Cl)c2)on1	inactive
COc1ccc(Br)cc1CNC(=O)c1cc(=O)[nH]c2ccc(S(=O)(=O)N3CCCC3)cc12	inactive
CCOC(=O)c1cc(-c2ccccc2)n(-c2cccc(C(=O)Nc3cc(OC)cc(OC)c3)c2)c1C	inactive
Cc1cccc(NC(=O)N2CCC(CN3CCc4ccccc4C3)CC2)c1C	inactive
Cc1cc(C)c2oc(-c3cccc(NC(=O)c4cccc(F)c4)c3C)nc2c1	inactive
CC1=C(c2ccc(C)cc2)S(=O)(=O)NC1=NCCCN1CCN(c2cc(C)ccc2C)CC1	inactive
O=C(CCS(=O)(=O)c1ccccc1)N(Cc1cccnc1)c1nc2c(F)cccc2s1	3.69 µM (active)
Cc1cc(NC(=O)c2cccc(Cl)c2)ccc1-c1cc2ccccc2oc1=O	inactive
COc1cc(C(=O)Nc2ccc(-n3c(C)nc4ccccc4c3=O)cc2)cc(OC)c1OC	inactive
CCOc1ccc(C2C(C(=O)Nc3ccc(Cl)cc3)=C(C)Nc3nc(C(F)(F)F)nn32)cc1 (stereo not given)	5.85 µM (active)
Cc1ccc(Cl)cc1NC(=O)CCC(=O)N1CC(C)Sc2ccccc21 (stereo not given)	inactive
CCOC(=O)c1c(C)[nH]c(CCC(=O)Nc2ccc(OC)c(OC)c2)c1C	inactive
CC1=C(c2ccc(Cl)cc2)S(=O)(=O)N=C1N1CCN(c2cc(C)ccc2C)CC1	inactive
CCCCOc1ccc(Cn2c(=O)oc3ccc(C)cc32)cc1OC	inactive
O=C(CCSCc1ccccc1F)N1CCN(c2ccc(Cl)cc2)CC1	inactive
COc1ccc(CNC(=O)c2cc3cccc(OC)c3oc2=O)cc1	inactive
CCOc1ccccc1N(CC)C(=O)c1cc2ccc3cccnc3c2[nH]1	inactive
Cc1ccc(C(=O)CC2(O)C(=O)N(CCc3ccccc3)c3ccc(Br)cc32)cc1 (stereo not given)	inactive
COc1ccc(CNc2nc(-c3ccc(Cl)cc3)nn2C(=O)c2ccccc2)cc1	inactive
COc1ccc(N(CC(=O)NCCc2ccc(Cl)cc2)S(=O)(=O)c2c(C)nn(C)c2C)cc1	inactive
CCC(=O)N1CCc2cc(CNC(=O)Nc3ccccc3Cl)ccc21	inactive
Cc1ccc(OCC(=O)Nc2ccc(OCc3cc(=O)n4c(C)csc4n3)cc2)cc1C	inactive

SMILES	Potency
CN(C)CCCn1c(-c2ccc(Cl)cc2)csc1=Nc1ccccc1	inactive
CCOc1ccc(N(CC)C(=O)c2cc3c(=O)oc4ccccc4c3s2)cc1	inactive
CC(C)S(=O)(=O)c1oc(-c2ccc(F)cc2)nc1S(=O)(=O)c1ccc(F)cc1	0.521 µM (active)
O=C1OC(C(=O)Nc2cccc(Br)c2)Cc2ccccc21 (stereo not given)	inactive
COc1ccccc1NC(=O)CSC1=Nc2ccccc2C2=NC(CC(=O)NCc3cccs3)C(=O)N12 (stereo not given)	inactive
CCCCN(CC)CCCNC(=O)Cn1ncc2c([nH]c3ccc(C)cc32)c1=O	inactive
CCc1ccc(CNC(=O)C2CCN(c3nn4cc(-c5ccc(F)cc5)nc4s3)CC2)cc1	inactive
COc1cc2nc(SCC(=O)Nc3ccccc3F)n3nc(-c4ccccc4)nc3c2cc1OC	inactive
CC(C)c1ccc(NC(=O)c2ccc(Cn3nc(N4CCN(c5ccccc5)CC4)ccc3=O)o2)cc1	inactive
Cc1ccc(-n2c(=O)c3cccnc3n2CC(=O)Nc2ccccc2C(F)(F)F)cc1C	inactive
COc1ccccc1NC(=O)C(=O)c1cc(C)n(-c2ccccc2F)c1C	inactive
CCc1cccc(NC(=O)Cn2nc(CC)n3c(cc4cc(C)ccc43)c2=O)c1	inactive
O=C(NCc1ccccc1)c1cc(-c2cccc(Cl)c2)on1	inactive
COc1ccc(C)cc1NC(=O)COCc1cc(-c2cccs2)on1	inactive
COc1ccc(NC(=O)c2ccc3oc(=O)c(S(=O)(=O)c4ccc(F)cc4)cc3c2)c(OC)c1	inactive
CCOc1cc(C2C(C(=O)Nc3ccc(OC)cc3)=C(C)Nc3nc(SC)nn32)ccc1O (stereo not given)	inactive
Cn1c(=O)c(C(=O)O)nn(-c2ccccc2)c1=O	inactive
COC(=O)c1ccccc1NC(=O)Cn1c(=O)cc(C)c2c(C)nn(-c3cccc(Cl)c3C)c21	inactive
Clc1cccc(-n2ncc3c(NCCc4ccccc4)ncnc32)c1	inactive
COc1cccc(C(=O)NC2=NC(c3ccc(N(C)C)cc3)CC(=O)N2)c1 (stereo not given)	inactive
CCc1cccc(NC(=O)c2cnc(N3CCOCC3)c3ccccc23)c1	inactive
Cc1nn2c(=O)cc(COC(=O)c3ccccc3NC(=O)COc3ccccc3C)nc2s1	inactive
Cc1cccc(CCNC(=O)c2ccc3c(c2)nc2n3CCC(C)C2)c1 (stereo not given)	inactive
CCc1ccc(C(=O)CC2(O)C(=O)N(CCc3ccccc3)c3ccc(Br)cc32)cc1 (stereo not given)	inactive

SMILES	Potency
CCn1c2ccccc2c2cc(NC(=O)COc3ccc(C)cc3C)ccc21	inactive
COc1ccc2c(Sc3ccc(C)cc3)c(C(=O)NC(C)c3ccccc3)[nH]c2c1 (stereo not given)	inactive
CCOC(=O)c1c(C)[nH]c(CCC(=O)NCCCN2CCN(c3cccc(Cl)c3)CC2)c1C	inactive
CCCCN1CC(c2nc3ccccc3n2CCCCOc2ccc(C)cc2C)CC1=O (stereo not given)	inactive
Cc1ccccc1NC(=O)Cn1cc(C(=O)c2cccs2)c2ccccc21	inactive
CCNS(=O)(=O)c1cc(-c2nnc(Nc3cccc(C(F)(F)F)c3)c3ccccc23)ccc1C	18.5 µM (active)
Cc1cccc(NC(=O)C2CCN(S(=O)(=O)c3c(C)noc3/C=C/c3ccco3)CC2)c1	inactive
CCOc1ccccc1NC(=O)CSc1ncc(S(=O)(=O)c2ccc(C(C)(C)C)cc2)c(=O)[nH]1	inactive
COc1ccc(-c2nc3nc(C)cc(C)n3c2Nc2c(C)cccc2C)cc1	inactive
CCOc1cc(-c2nnc(SCC(=O)NC3CCCC3)nc2-c2ccc(OC)c(OCC)c2)ccc1OC	inactive
COc1ccc(SCc2cc(=O)c3ccc(C)c(C)c3[nH]2)cc1	inactive
Cc1ccc2c(=O)c(C(=O)c3cccc(Cl)c3)cn(CC(=O)NCc3ccccc3)c2n1	inactive
CCOc1ccc(CCNC(=O)Cn2nc(CC)n3c(cc4sc(CC)cc43)c2=O)cc1OCC	inactive
Cc1nc2ccccn2c(=O)c1NC(=O)c1c(F)cccc1F	inactive
COc1ccc(C(F)(F)F)cc1NC(=O)c1sc2nc(-c3cccs3)ccc2c1N	18.5 µM (active)
COc1cc(NC(=O)c2nc3ccccc3nc2C)cc(OC)c1OC	inactive
O=C(C1CCCN(S(=O)(=O)c2cccc3nonc23)C1)N1CCN(c2ccccc2F)CC1 (stereo not given)	inactive
CCOC(=O)c1ccc(CN(Cc2ccccc2)S(=O)(=O)c2ccc(Cl)cc2)cc1	inactive
CSc1nc(-c2ccccc2Cl)nc2c1Cc1c(CO)cnc(C)c1O2	inactive
Cc1ccc(C(=O)N2CCc3cc(CNC(=O)c4ccc(Br)cc4)ccc32)cc1	inactive
Fc1ccc(Nc2nc(SCc3ccccc3Cl)nc3ccccc23)cc1	inactive
Cc1ccc(N2CC(c3nnc(Cc4ccccc4Cl)o3)CC2=O)cc1 (stereo not given)	inactive
Cc1ccc(-c2cn3c(n2)sc2cc(C(=O)NCCCc4ccccc4)ccc23)cc1	inactive
